An excerpt weighted towards active compounds, which were near 14% of everything screened.
MARV entry inh: blocks Marburg virus binding to or entry into cells. hit rate 1.8% among 300,000. Potency, µM (highest dose often 37.8 µM), inactives show at the highest dose activity change, negative = inhibition, hits mostly inhibitors. Marburg virus pseudotyped entry inhibition, cell reporter; calls by dose curve; tested in HEK293 cells; note: potency is the fitted concentration of half-maximal effect
HCMV inh: blocks human cytomegalovirus replication; activity change, negative = inhibition, % at 57.5 µM; HFF cells, HCMV-luciferase reporter, 72 h; stronger effect = lower value; hit rate 4.5% among 410,000; in the data active = activity change below about -60%; inconclusive = no clear call, values can overlap the other calls; inactive = above about -39%
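Screen run at 2 compound doses on HFFs infected with reporter HCMV, MOI 1 PFU/cell. Luciferase activity from cell lysates at 72 h post infection gave inhibition relative to buffer-only and Salinomycin wells.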
Pf growth 96h: P. falciparum growth inhibition at 96 hours; hit rate 6.9% among 320,000; AID 504834; P. falciparum luciferase reporter growth, 96 h; Potency, µM (top dose mostly 28.7 µM), for the others: at the highest dose activity change, negative = inhibition, usual class: inhibitors; note: potency is the fitted concentration of half-maximal effect
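P. falciparum expressing integrated firefly luciferase, in erythrocytes at 2% hematocrit, 0.05% parasitemia, incubated with compounds 96 h at 37 C, 5% CO2. Growth inhibition read as loss of luminescence; two-generation exposure targets delayed-death apicoplast inhibitors.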
Pf growth 48h: P. falciparum growth inhibition at 48 hours (one generation) | hit rate 5.9% among 310,000 | P. falciparum luciferase growth in erythrocytes, 48 h | Potency, µM (titrated, usually from 28.7 µM), without a hit: at the top dose activity change, negative = inhibition, usual class: inhibitors; note: potency is the fitted concentration of half-maximal effect
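Firefly luciferase activity from engineered P. falciparum reports growth; inhibitors lower the luminescent signal. Cultures contained 2% hematocrit erythrocytes at 0.1% final parasitemia.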
HCV inh: blocks hepatitis C virus; AID 651820; Huh7.5.1 HCVcc-Cre infection, luciferase reporter, 44 h; Potency, µM (titrated, usually from 41.8 µM), for inactives: top-dose activity change, negative = inhibition, most hits filed as inhibitors; hit rate 3.4% among 340,000; note: potency is the fitted concentration of half-maximal effect
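Infectious HCV cell culture screen: compound-treated cells (1,000/well, pre-plated 4 h) are infected with HCVcc-Cre at roughly 0.5 moi and grown 44 h. Infection is quantified by luciferase signal after 15 min substrate incubation at room temperature.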
LASV entry inh: Lassa virus entry inhibition; Potency, µM (titrated, usually from 37.9 µM), without a hit: top-dose activity change, negative = inhibition, actives largely listed as inhibitors; hit rate 1.2% among 300,000; AID 540256; Lassa virus pseudotype entry inhibition, cell reporter; calls by dose curve; tested in HEK293 cells; note: potency is the fitted concentration of half-maximal effect; nearly all actives have a fitted effect of over 50% in size
Numbers without * were called inactive; ? = inconclusive; / = not tested or not shown; + = active, no number; [ ] = another dose, or the depositor's remark. Unless noted, calls come from the whole dose curve; as a rule, active = well fitted inhibition curve with a large enough effect; inconclusive = small, poorly fitted or top-dose-only effect, or another doubt; inactive = no such curve, though single readings can be large or run the other way. % is set by controls: 0 for no effect and ±100 for the full control effect.

SMILES	MARV entry inh	HCMV inh	Pf growth 96h	Pf growth 48h	HCV inh	LASV entry inh
Cc1ccc(S(=O)(=O)N2CC3C(=O)C[C@@H](c4ccccc4)N(S(=O)(=O)c4ccccc4Cl)C3CC2c2ccccc2)cc1 (stereo not given in full)	/	-38	/	/	/	/
Fc1cccc(F)c1-n1c(CN2CCOCC2)csc1=S	/	2	-22%	13%	-6%	/
NC(=O)c1ccsc1NC(=O)C1CCCN1S(=O)(=O)c1ccc(Cl)cc1 (stereo not given)	4%	9	/	?	17%	1%
COc1ccccc1NS(=O)(=O)c1cc(NC(=O)c2cccs2)ccc1N1CCCC1	?	?	?	?	?	12µM*
COc1ccccc1CCNC(=O)C(=O)Nc1cc2c3c(c1)C(C)C(=O)N3CCC2 (stereo not given)	?	8	?	13µM*	-28%	-14%
CCCCCCOc1ccc(/C(C)=N/NC2=NCCN2)cc1[N+](=O)[O-]	/	?	28%	?	32µM*	/
COc1cc2cc(C(=O)N3CCOCC3)cc(-c3ccc(C)cc3)c2cc1OC	/	?	8.3µM*	?	?	/
CCCCCCn1c(-c2ccco2)nc2oc3cc(OC)ccc3c(=O)c2c1=O	-20%	?	?	5.2µM*	?	-18%
CCC(Sc1nc2cc3c(cc2c(=O)n1CCCCCC(=O)NCc1ccc2c(c1)OCO2)OCO3)C(=O)NCCCOC (stereo not given)	/	-19	/	/	/	4%[46.1 µM]
CCSc1nc2c(c(=O)[nH]1)C(c1ccncc1)C(C(=O)OC(C)C)=C(C)N2 (stereo not given)	11%	39	10µM*	?	7%	2%
CCCOc1ccc(CNC(=O)c2ccc(C)c(-n3c(C)nc4cccnc43)c2)cc1	/	0	/	/	/	?
CCOC(=O)[C@]12CCCC=C1N(Cc1ccc(Cl)cc1Cl)C(=O)[C@H](CC(=O)NCCC(C)C)C2	/	-15	/	/	/	/
CC(C)C1(C)C(=O)N=C2c3ccccc3C(=O)N21 (stereo not given)	17%[46.1 µM]	20	12µM*	3%	9%	?
CCC(C)c1ccccc1N1CC(C(=O)N2CCN(S(=O)(=O)c3ccccc3Br)CC2)CC1=O (stereo not given)	1%[46.1 µM]	-3	12µM*	?	-12%	-4%
CN(C(=O)COC(=O)c1ccc2c(c1)OCO2)C1CCCCC1	?	29	/	/	7%	?
COc1ccc(C(C)=O)cc1CSc1nnc(Nc2ccccc2C)s1	-8%	-62*	4.1µM*	?	?	-18%
Cc1ccc(Cl)cc1N1CCN(S(=O)(=O)c2ccc3c(c2)CCN3C(=O)C2CCC2)CC1	-1%[46.1 µM]	0	/	/	/	0%[46.1 µM]
Cc1cccc(CSc2cccc3cccnc23)c1	?	-108*	4.7µM*	32%	19%	1%
Clc1ccc(Cn2cc(/C=N/n3cnnc3)c3ccccc32)cc1	-24%	7	-21%	?	10µM*	?
CC(C)(C)c1csc(NC(=O)CS(=O)(=O)c2ccccc2)n1	3%[46.1 µM]	59	1%	22%	-15%	?
Cc1cc(NC(=O)CN2CCN(S(=O)(=O)c3ccc(Cl)cc3)CC2)no1	19%	-4	/	10%	-19%	1%
CCOC(=O)c1c(-c2ccccc2)c2cc(OC)ccc2n1CCCN(C)C	/	7	65%	9.3µM*	14µM*	/
Cc1cccc(N2CCN(C(=O)CCn3c(=O)c4cccn4c4cccnc43)CC2)c1C	/	-17	/	/	/	10%[46.1 µM]
Cc1ccc(C2c3[nH]c4ccccc4c3CCN2C(=O)CSc2ccccc2)cc1 (stereo not given)	/	-30	/	/	/	10µM*
CC(C)(C)c1ccc(Cn2nnc3c(=O)[nH]c(C4CCN(C(=O)Cc5cccs5)CC4)nc32)cc1	8.2µM*	?	/	5.9µM*	-21%	?
SMILES	MARV entry inh	HCMV inh	Pf growth 96h	Pf growth 48h	HCV inh	LASV entry inh
CC(=O)OCC(=O)[C@@]1(O)CCC2C3CCC4=CC(=O)CC[C@]4(C)C3=CC[C@@]21C (stereo not given in full)	/	/	-29%	5%	/	/
COc1cccc(NC(=O)CSc2nnc(-c3cc(C)n(-c4ccccc4)c3C)o2)c1	?	/	10µM*	171%	-27%	14%
CCC(O)(c1ccccc1)C(CN1CCOCC1)c1ccccc1 (stereo not given)	9%[46.1 µM]	22	-25%	?	6%	-4%[46.1 µM]
Cn1c(=O)c2cc(S(=O)(=O)Nc3cc(C(=O)O)cc(C(=O)O)c3)ccc2n(C)c1=O	2%	6	25%	43%	9%	-4%
CCC(NC(=O)c1ccc2nc(Cc3ccc(OC)cc3)oc2c1)c1ccncc1 (stereo not given)	/	+	?	-18%	-7%	/
CC(C)OC(=O)c1cc(NC(=O)c2nn(C)cc2Br)cc(C(=O)OC(C)C)c1	?	12	-12%	-22%	?	5.2µM*
Cc1ccc(NC(=O)CNC(=O)c2cccc(Cl)c2)nc1	14%	?	21%	36%	?	23%
CCOc1ccccc1NS(=O)(=O)c1ccc2c(c1)NC(=O)CCS2	4%[46.1 µM]	-4	?	-10%	19%	-10%[46.1 µM]
O=C(Nc1ccc(NC(=S)NC(=O)c2ccccc2Cl)cc1)c1cccc(Cl)c1	?	11	/	/	25µM*	?
C/C(=N\NC(=O)c1nnn(-c2nonc2N)c1C(C)C)c1cc(C)sc1C	-18%[46.1 µM]	-29	-8%	-15%	-9%	?
CC(=O)Nc1ccc(NC(=O)C2CCCN(C(=O)c3ccc(Cl)cc3)C2)cc1 (stereo not given)	-10%[46.1 µM]	-12	0%	-14%	21%	/
CN(C)CCNC(=O)/C=C/c1cn(-c2ccccc2)nc1-c1cc2ccccc2oc1=O	/	-36	8.3µM*	-16%	1%	/
COc1ccc(-c2cc(-c3c(O)c(OC)c4occc4c3OC)[nH]n2)cc1OC	-19%	20	0%[5.75 µM]	?	11µM*	-34%

Compound activity as filed in PubChem.
